Compounds with a hit are over-represented: about 2.6% of the library has one in this group of screens.
CF NFkB inh – inhibitors of cystic fibrosis induced NF-kB. KKLEB NF-kB-GFP reporter, PAF-induced, GFP fluorescence overnight. inhibition, % at 5 µM. 0.86% of 360,000 active;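 active means at least 50% inhibition at 5 µM, scaled per plate between neutral and stimulator controls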;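 further: PAF is a Pseudomonas aeruginosa culture filtrate used as stimulus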
HIF-2a block – blocks HIF-2a reporter activity; 0.72% of 360,000 active; inhibition, % at 18.8 µM; 786-0 RCC cells HIF-2a reporter, luciferase luminescence, overnight; AID 624352;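 active means inhibition of the luminescence signal of 40% or more relative to plate controls, in a single-dose primary screen at 18.75 µM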
KKLEB cytotox – CF airway cell cytotoxicity counter-screen. KKLEB CF airway cells viability, ATPlite luminescence, overnight; active compounds read low; cells stimulated with P. aeruginosa culture filtrate. activity change (cytotoxicity), % at 5 µM. 0.36% of 360,000 active. AID 602141;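 active means corrected activity change at or below -50% at 5 µM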
Shn3 3UTR inh – Schnurri-3 reporter inhibition in Clone20 osteoblasts; AID 588674; Clone20 osteoblast Shn3 3'UTR firefly luciferase, 24 h; 0.52% of 360,000 active; inhibition, % at 12.5 µM;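 active means mean inhibition of at least 75% with every replicate also reaching 75%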
Peg3 promoter – reduces Peg3 promoter-driven luciferase expression in HeLa. inhibition, % at 20 µM. 1.7% of 360,000 active. HeLa PEG-Prom luciferase reporter, luminescence, overnight;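 active means inhibition of at least 50% at 20 µM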
Large screens that a line does not name were inactive.

COc1ccc(C)cc1N=Nc1ccc(O)c2ncccc12	Shn3 3UTR inh 90
COc1ccc(/C=C2/Sc3ccc(C(=O)NCCN4CCCCCC4)cc3NC2=O)cc1	Peg3 promoter 105
COc1cc(OC)cc(C(=O)N[C@H](C(=O)Nc2nc(-c3ccc(F)c(F)c3)cs2)C(C)C)c1	none
Cc1cc(C(=O)N/N=C/c2cc(Br)ccc2OC(=O)c2ccccc2Cl)n[nH]1	Shn3 3UTR inh 90
Cc1ccccc1Cn1c(=N)n(CC(O)c2ccco2)c2ccccc21 (stereo unspecified)	none
ClC(Cl)(Cl)c1nc2ccccc2n2nncc12	Peg3 promoter 79
CC(C)=N/N=C1/NC(=O)C(CC(=O)Nc2cc(Cl)ccc2C)S1 (stereo unspecified)	none
O=C(CN1CCN(S(=O)(=O)c2ccc(Br)cc2)CC1)N/N=C/c1ccc(Cl)c([N+](=O)[O-])c1	Peg3 promoter 92.7
COc1ccc2ccccc2c1/C=N/NC(=O)c1nnn(-c2nonc2N)c1C(C)C	none
Cc1ccc(S(=O)(=O)N(C(=O)c2ccncc2)c2ccc(OC(=O)c3ccncc3)c3ccccc23)c(C)c1	Peg3 promoter 51
CCc1nnc(NC(=O)c2cccc(C(=O)Nc3nnc(CC)s3)n2)s1	Shn3 3UTR inh 88
O=C1NC(=Nc2ccccc2Cl)S/C1=C\c1ccc(C(=O)O)cc1	none
CN(C)CCNC(=O)c1cccc2[nH]c(-c3ccncc3)nc12	none
Cc1cccc(NC(=O)CNC(=O)CSc2ncccn2)c1C	none
Cc1cccc(N(C(=O)c2snc(C(N)=O)c2N)C(C(=O)NC2CCCC2)c2ccco2)c1 (stereo unspecified)	none
O=P(CCCCCCCCCP(=O)(c1ccccc1)c1ccccc1)(c1ccccc1)c1ccccc1	Shn3 3UTR inh 88, Peg3 promoter 67
CC(C)(C)OC(=O)NCCCCCNC(=O)c1nc[nH]c1C(=O)NCCCCCNC(=O)OC(C)(C)C	Peg3 promoter 64
COc1ccc(CNC(=O)CN2C(=O)NC(C)(c3cccc(Br)c3)C2=O)cc1 (stereo unspecified)	none
COC(=O)C1=CN(c2ccc(OC)cc2OC)C(N)=C(C#N)C1c1ccccc1F (stereo unspecified)	none (no result: CF NFkB inh, KKLEB cytotox, Shn3 3UTR inh, Peg3 promoter)
O=C(NC1CCN(S(=O)(=O)c2cccc(F)c2)CC1)c1ccc(F)cc1	none
CC(=O)Nc1cccc(C(=O)/C=C/c2ccc(C)cc2)c1	Peg3 promoter 97
OC1(c2cccc(C(F)(F)F)c2)CCN(c2ncnc3c2[nH]c2ccc(F)cc23)CC1	Shn3 3UTR inh 89, Peg3 promoter 105
O=C1Nc2ccccc2-n2nnnc2C1N1CCN(c2ccc(C(F)(F)F)cn2)CC1 (stereo unspecified)	none (no result: CF NFkB inh, KKLEB cytotox, Shn3 3UTR inh, Peg3 promoter)
CCOc1cc([C@@H]2C[C@H]3CN(c4ccccc4)C(=O)[C@]34CCCN24)ccc1OC	Peg3 promoter 98.4
Cc1ccc(C(OCC(O)CNCc2ccc(F)cc2)c2ccccc2)cc1 (stereo unspecified)	Peg3 promoter 100
CCOc1ccc(NC(=O)c2cnccn2)cc1	none
COc1ccc(-c2sc3cc(OC)ccc3c2-c2ccc(OCCN3CCCCC3)cc2)cc1	none (no result: CF NFkB inh, KKLEB cytotox, Shn3 3UTR inh, Peg3 promoter)
COc1ccc(C(=O)Nc2ccc3ccccc3n2)c(OC)c1OC	KKLEB cytotox -52.1
COCc1cc(=O)[nH]c(Cc2c(Cl)cccc2Cl)n1	none
COc1ccccc1N1C(=NC(=O)C(C)Oc2ccccc2)SC2CS(=O)(=O)CC21 (stereo unspecified)	none
O=C(Nc1ccc(F)cc1)Nc1nnc(-c2ccncc2)s1	CF NFkB inh 85
Cc1ccc(CSc2nc3ccncc3[nH]2)cc1	KKLEB cytotox -70
CCOc1ccc(-n2c(-c3ccccc3)c[n+]3c2CCC3)cc1	Shn3 3UTR inh 84
CCc1cc(-c2[nH]ncc2-c2ccc3c(c2)OCO3)c(O)cc1O	CF NFkB inh 85, Peg3 promoter 69
O=C(Cc1ccsc1)NCC(=O)Nc1ccc(F)c(F)c1	none
COc1ccccc1OCCC(=O)OCC(=O)NCc1ccc(Cl)cc1	none
O=C(Nc1nncs1)c1cc(-c2ccco2)nc2ccccc12	none
COc1ccc(-c2csc(NC(=O)CSc3nc4ccccc4c(=O)[nH]3)n2)cc1	CF NFkB inh 70.8
CCOC(=O)c1sc(N2N=C(C)/C(=C\c3ccc(OCC(=O)OC)cc3)C2=O)nc1C	none
Cc1ccc(O)c(Nc2c3ccccc3nc3ccccc23)c1	Peg3 promoter 61.1
CCc1ccc(S(=O)(=O)Nc2ccc(-c3ccc4nnc(C)n4n3)cc2)s1	none
COc1cc(OC)c2ccc(=O)oc2c1C(CCN1CCCC(C)C1)c1ccc2c(c1)OCO2 (stereo unspecified)	none
CC(C)CN(C(=O)C(c1ccccc1)c1ccccc1)c1c(N)n(CC(C)C)c(=O)[nH]c1=O	none
O=C(c1ccccc1)C(CN1CCCCC1)c1ccccc1 (stereo unspecified)	CF NFkB inh 84.9, KKLEB cytotox -62.9, Shn3 3UTR inh inconclusive, Peg3 promoter 103.5
CCOC(=O)c1ccc(-n2c(O)c(/C=N/NC(=O)C3COc4ccccc4O3)c3ccccc3c2=O)cc1 (stereo unspecified)	none
O=C1Nc2cc(C(=O)NCCCN3CCCC3)ccc2S/C1=C\c1ccccc1	Peg3 promoter 91
CC(=O)NCCNC(=O)c1ccc(Sc2ccccc2)c([N+](=O)[O-])c1	none
COc1cc(C2NC(=O)c3ccccc3O2)cc(OC)c1OC (stereo unspecified)	none
Cn1nnnc1Sc1ncnc2scc(-c3ccccc3)c12	HIF-2a block 59.6
Cc1ccc(NS(=O)(=O)c2ccc3c(c2)n(C)c(=O)n3C)cc1C	none
CN1CCN(CCC(=O)N/N=C/c2ccccn2)CC1	none
CCCSc1nc2c(cnn2-c2ccc(C)cc2)c(=O)[nH]1	Peg3 promoter 61.4
COc1cc(NC(=O)c2ccc([N+](=O)[O-])o2)ccc1NC(=O)c1ccco1	Peg3 promoter 57
Cc1cc(Nc2nc3ccccc3nc2Cl)n(-c2ccc([N+](=O)[O-])cc2)n1	Peg3 promoter 53.3
COc1ccc(N=Nc2ccc(O)c3ncccc23)cc1	Shn3 3UTR inh 91
O=C(CCS(=O)(=O)c1ccccc1)Nc1nc2ccc(F)cc2s1	Peg3 promoter 61
O=C(CSC(=O)c1ccccc1)Nc1ccccc1F	none

Compound activity (PubChem)
